The nature of test [1]: viability loss in pontine glioma line – cell-based, SU-DIPG-XXV, MIPE5.0, CellTiter-Glo, qHTS, dose response (AID 1347065; cut-off not given, nearly all actives have AC50 up to about 26 µM;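 also: cells exposed to compound for 48 hours before ATP readout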). The note with it: CellTiter-Glo ATP luminescence. (ATP-based viability assays read luminescence as a measure of living cells.)
Test [2] is described as follows: growth inhibition of DIPG cells – cell-based, MIPE4.0 library, CellTiter-Glo luminescence, qHTS (AID 1347066; cut-off not given, nearly all actives have AC50 up to about 30 µM;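 also: cells exposed to compound for 48 hours before readout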). Conditions: SU-DIPG-VI viability, CellTiter-Glo ATP luminescence.
Test [3] in a line: JHH-DIPG-1 glioma cell viability, MIPE5.0 library, CellTiter-Glo luminescence, qHTS (AID 1347067; cut-off not given, nearly all actives have AC50 up to about 26 µM;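 also: cells exposed to compound for 48 hours before readout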). Conditions: JHH-DIPG-1 glioma viability, CellTiter-Glo ATP luminescence.
Test [4] in a line: growth inhibition of DIPG cells – cell-based, MIPE5.0 library, qHTS (AID 1347068; cut-off not given, nearly all actives have IC50 up to about 30 µM). Conditions: SU-DIPG-XXV viability. For orientation: Quantitative high-throughput screening tests each substance at several concentrations.
The nature of test [5]: MELAS cybrid and Rieske KO viability enhancers – cell-based, MELAS cybrids, Rieske KO mouse fibroblasts, CellTiter-Glo, primary screen (AID 1508586;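 active = mean z-score across replicates of 1.96 or higher in either the MELAS or the Rieske mutant cell line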;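 also: z relative to plate mean and SD of compound and empty wells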). Conditions: low glucose.
A short description of test [6]: viability loss with induced miR-34 in A549 – imaging, A549 dox-inducible miR-34, nuclei and caspase counts, primary screen (AID 1347080;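 active = compounds whose cell count with miR-34 switched on is under 0.7 times the count with it off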). Conditions: A549 miR-34 inducible, Hoechst nuclei count, 48 h.
Test [7] can be described thus: blockers of cellular phospholipid synthesis – cell-based, LOPAC library, screen 4, primary screen (AID 1347384; call rule not given here). The note with it: animal cells, phospholipid biosynthesis inhibition screen; at 10 µM.
The nature of test [8]: compounds altering HSF1 focus formation in cells – imaging, Selleck Cancer Library (AID 1347162; in the data active = plate-normalised HSF1 focus index below about 0.46). Conditions: human cells, HSF1 nuclear foci imaging, at 10 µM; SSMD: measured here: HSF1 foci SSMD mean; cell count: measured here: cell number; plate-normalised HSF1 focus index: stronger effect = lower value.
Test [9] is described as follows: drug combination growth inhibition, ovarian cancer – cell-based, oncology-focused library, rucaparib conditional, profiling panel (AID 1508598). The note with it: patient-derived ovarian cancer cells, CellTiter-Glo viability, 144 h, stronger effect = lower value.
The mark [10] stands for this setting: MELAS cybrid survival, CellTiter-Glo 48 h, stronger effect = higher value.
Setting [11] is: Rieske KO mouse fibroblast survival, CellTiter-Glo 72 h.
Where [12] appears, read: stronger effect = lower value, cell number ratio, induced over uninduced.
The mark [13] stands for this setting: measured here: relative caspase fold change +Dox/-Dox.
Setting [14] is: measured here: total cells with miR-34 induction, stronger effect = lower value.
Setting [15] is: measured here: total cells without miR-34 induction.

Several values for one entry are separate records, joined by “and”; a condition that tells them apart may be missing. Equal values may be shown once. Results filed as inconclusive are left out. A structure can be active in one record and inactive in another. Activity calls are given as the source filed them.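 The calls were made as follows, unless noted: active = normalized viability below 100% at a tested concentration; inactive = the rest.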

Take `Nc1[nH]c(=O)ncc1F`: the result in test [1], in [2], in test [3] and in test [4] was inactive. Besides, the z-score in test [5] (setting [10]) was -0.163 (inactive) and 0.671 (inactive); in [5] (setting [11]), 0.841 and -0.221.

In the case of `COc1ccc(C(=O)CC(=O)c2ccc(C(C)(C)C)cc2)cc1`, the molecule was classed as inactive in [1], in [3] and in test [4]. Further, the fold change in test [6] (setting [12]) is 0.967 (inactive) and 0.867 (inactive); in [6] (setting [13]), 0.938 and 3.78. In addition, the cell count was 7480 and 11300 in [6] (setting [14]); 7740 and 13000 in test [6] (setting [15]). In addition, the z-score was -0.399 (inactive) and 2 (active) in [5] (setting [10]); 0.325 and 0.254 in [5] (setting [11]).

Consider `NNc1nncc2ccccc12`, for which the result in test [1], in test [2], in test [3] and in test [7] was inactive. Moreover, the fold change in [6] (setting [12]) is 1.01 (inactive) and 0.821 (inactive); in test [6] (setting [13]), 1.23 and 1.05. Also, the cell count in test [6] (setting [14]) is 10000 and 10300; in test [6] (setting [15]), 9890 and 12600.

In the case of `O=NN(CCCl)C(=O)NCCCl`, the call in [1], in test [3], in [4] and in test [7] was inactive. For the same molecule, the fold change was 0.948 (inactive) and 0.902 (inactive) in test [6] (setting [12]); 1.47 and 4.57 in [6] (setting [13]). The cell count in [6] (setting [14]) is 8130 and 9540; in [6] (setting [15]), 8570 and 10600.

As a reminder, the viability is a read-out of living cells in per cent, often relative to untreated cells. With `COc1cc2c(N3CCN(C(=O)Nc4ccc(OC(C)C)cc4)CC3)ncnc2cc1OCCCN1CCCCC1`, the molecule was called inactive in test [1], in [3] and in test [4]. Further, the fold change in test [6] (setting [12]) is 0.882 (inactive) and 0.979 (inactive); in [6] (setting [13]) it was 1.09 and 0.885. Besides, the cell count is 7400 and 5330 in [6] (setting [14]); 8380 and 5450 in test [6] (setting [15]); 7020 in test [8]. The same molecule showed an SSMD in test [8] of 0.871. In addition, the plate-normalised HSF1 focus index in test [8] was 1.05 (inactive). Moreover, the z-score in test [5] (setting [10]) was -0.531 (inactive); in test [5] (setting [11]), 0.343. Besides, the viability in [9] (at 0.000305 µM, OCI-C5x cells, with rucaparib 10 µM, 100% = cells with rucaparib alone) is 113% (inactive); in test [9] (at 0.000305 µM, OCI-C5x cells, without rucaparib), 103% (inactive); in [9] (at 0.000305 µM, OCI-P5x cells, with rucaparib 20 µM, 100% = cells with rucaparib alone) it was 86.7% (active); in test [9] (at 0.000305 µM, OCI-P5x cells, without rucaparib), 88.3% (active); in test [9] (at 0.00122 µM, OCI-C5x cells, with rucaparib 10 µM, 100% = cells with rucaparib alone), 104% (inactive); in [9] (at 0.00122 µM, OCI-C5x cells, without rucaparib) it was 105% (inactive). Besides, the viability is 97% (active) in [9] (at 0.00122 µM, OCI-P5x cells, with rucaparib 20 µM, 100% = cells with rucaparib alone); 88.4% (active) in [9] (at 0.00122 µM, OCI-P5x cells, without rucaparib); 112% (inactive) in test [9] (at 0.00488 µM, OCI-C5x cells, with rucaparib 10 µM, 100% = cells with rucaparib alone); 97.5% (active) in test [9] (at 0.00488 µM, OCI-C5x cells, without rucaparib); 114% (inactive) in [9] (at 0.00488 µM, OCI-P5x cells, with rucaparib 20 µM, 100% = cells with rucaparib alone); 96.8% (active) in test [9] (at 0.00488 µM, OCI-P5x cells, without rucaparib). Also, the viability in test [9] (at 0.0195 µM, OCI-C5x cells, with rucaparib 10 µM, 100% = cells with rucaparib alone) is 109% (inactive); in test [9] (at 0.0195 µM, OCI-C5x cells, without rucaparib) it was 98.4% (active); in test [9] (at 0.0195 µM, OCI-P5x cells, with rucaparib 20 µM, 100% = cells with rucaparib alone) it was 130% (inactive); in test [9] (at 0.0195 µM, OCI-P5x cells, without rucaparib) it was 92.4% (active); in [9] (at 0.0781 µM, OCI-C5x cells, with rucaparib 10 µM, 100% = cells with rucaparib alone), 113% (inactive); in test [9] (at 0.0781 µM, OCI-C5x cells, without rucaparib) it was 105% (inactive).

The values above are taken from PubChem BioAssay.
